In PubChem BioAssay (NCATS) one finds activity change, negative = inhibition and max response data, which are given here for 14 compounds.

The structures appear in SMILES notation. “And” between values parts separate entries of the source, which are not always exact repeats. Equal entries are not always repeated. Inconclusive results are not listed. The source made the active and inactive calls. Calls follow the shape of the full dose curve.

The assay in a line: qHTS Assay for Lipid Storage Modulators (AID 1519). As to activity change, negative = inhibition: % is scaled to controls: 0 for no effect and ±100 for the full control effect. As to conditions: Drosophila S3 cells, BODIPY lipid droplet/cell ratio, laser cytometry, cells loaded with oleic acid; for activity change, negative = inhibition: at 57.5 µM (top of the series). An excerpt: NIH Molecular Libraries Probe Production Centers Network [MLPCN]
NIH Chemical Genomics Center [NCGC]
Assay Submitter (PI): Beller, Mathias; Max-Planck-Institut fur Biophysikalische Chemie
NCGC Assay Overview: Storing lipids as a reservoir for energy or the anabolism of elementary metabolites is a common feature of probably all cells and is conserved from bacteria to humans. The universal cellular lipid storage organelle is the so-called lipid storage droplet (LD). Although ubiquitous, LDs share a simple structure composed of a hydrophobic core that harbors the storage lipids, which is shielded by a droplet-specific phospholipid monolayer to which proteins are attached. The current model of LD biogenesis involves an incorporation of the lipid core into the membrane leaflets of the endoplasmic reticulum (ER) followed by a subsequent budding-like maturation of a LD, which ultimately pinches off. Once released, LD volume can increase by localized lipogenesis or fusion of existing droplets. Storage lipids are re-mobilized enzymatically by lipase activity. Lipase regulation in the adipocyte is heavily studied and involves multiple components including catecholamine signaling, the LD-associated proteins Perilipin and comparative gene identification-58 (CGI-58) and at least two lipases named hormone sensitive lipase (HSL) and adipocyte triglyceride lipase (ATGL). LD regulation outside of the adipocyte is poorly understood and only few components are known. However, there is an urgent need to learn more about ectopic fat depots as mislocalized storage of lipids, for example in the liver or muscle, is an eminent health problem associated with insulin resistance or the metabolic syndrome. We developed a laser-scanning cytometer assay to enable 1,536-well screening and combined the results of the small molecules screen with an RNAi database based on lipid storage.
NCGC Assay Protocol Summary:
We dispensed 4 uL of cells at 1.25 x 10^6 cells/mL into LoBase Aurora COC 1,536-well plates (black walled, clear bottom) with a bottle-valve solenoid-based dispenser (Aurora) to obtain 5,000 cells/well. Triacsin C (Sigma-Aldrich T-4540), an inhibitor of long-chain fatty acyl CoA synthetase that blocks synthesis of triglycerides, was used as a positive control for lipid under-storage. A total of 23 nL of compound solution of different concentrations were transferred to the assay plates using a Kalypsys pin tool equipped with a 1,536-pin array containing 10-nL slotted pins (FP1S10, 0.457-mm diameter, 50.8 mm long; V&P Scientific). One microliter of oleic acid (400 uM) was added, and the plate was lidded with stainless steel rubber gasket lined lids containing pinholes. […] Fluorescence was detected by excitation of the fluorophores with a 488-nm laser on an Acumen Explorer (TTP Lab Tech). The total intensity in channel 1 (500-530 nm) reflected lipid droplet accumulation. […] The ratio of the total intensity in PMT channel 1 over total intensity of channel 3 was also calculated. Percent activity was computed relative to an internal control (100% inhibited lipid droplet deposition due to the presence of 20 uM Triacsin C), which was added to 32 wells/plate.

Setting [1] is: measured here: cell count channel max response.
[2] abbreviates: measured here: lipid channel max response.

For `Clc1cc(I)cc(Cl)c1NC1=NCCN1`, the activity change, negative = inhibition was 0.0728% (inactive). In addition, under setting [1], the max response was -25.7%. Under setting [2], the max response was -24.3%.
For the compound `CC(C)CC(NP(=O)(O)O[C@@H]1O[C@@H](C)[C@H](O)[C@@H](O)[C@H]1O)C(=O)NC(Cc1c[nH]c2ccccc12)C(=O)O` (some centres not stated), the activity change, negative = inhibition was 3.22% (inactive). The max response under setting [1] worked out at 23.5%. Also, the max response under setting [2] was 29.8%.
In the case of `CC(N)[C@H](O)c1ccc(O)c(O)c1` (some centres not stated), the activity change, negative = inhibition is 0.659% (inactive). For the same compound, under setting [1], the max response came to 1.77%. Further, the max response under setting [2] amounted to 2.21%.
Consider `CC(N)Cc1c[nH]c2ccc(O)cc12` (configuration not stated), for which the activity change, negative = inhibition is -0.0169% (inactive). Also, the max response under setting [1] came to 8.43%. Besides, under setting [2], the max response was determined as 9.94%.
In the same order, the values of `O=[N+]([O-])c1ccc2nc(N3CCNCC3)ccc2c1` are 0.42% (inactive), 28.4% and 27.7%.
As for `CCN(CCCl)Cc1ccccc1Br`, the activity change, negative = inhibition was -2.24% (inactive). Also, under setting [1], the max response is 32.6%. Moreover, the max response under setting [2] turned out to be 31.1%.
As for `CN1C2CCC1CC(OC(c1ccccc1)c1ccccc1N)C2` (configuration not stated), the activity change, negative = inhibition was 0.575% (inactive). Also, the max response under setting [1] is -2.6%. Further, the max response under setting [2] was -1.25%.
As for `COc1ccc(OC)c(C(O)C(C)N)c1` (configuration not stated), the activity change, negative = inhibition was 12.3% (inactive) and -2.22% (inactive). Also, the max response under setting [1] is 8.8% and 28.9%. In addition, the max response under setting [2] was 25.1% and 26.8%.
On to `Cc1cc(C)cc(C(=O)OC2C[C@H]3CC[C@@H](C2)N3C)c1` (some centres not stated), for which the activity change, negative = inhibition was 3% (inactive). Under setting [1], the max response is -0.988%. Further, the max response under setting [2] came out at 4.22%.
In the same order, the values of `CCCCCCC(C)(C)c1ccc([C@@H]2C[C@H](O)CC[C@H]2CCCO)c(O)c1` are -5.44% (inactive), 8.54% and 2.73%.
As for `C[N+](C)(C)CC#CCN1CCCC1=O`, the activity change, negative = inhibition was 1.94% (inactive). Under setting [1], the max response came to 5.23%. For the same compound, the max response under setting [2] amounted to 8.27%.
In the same order, the values of `NNC(=O)c1ccc(O)cc1` are 0.0246% (inactive), -17.6% and -15.4%.
On to `Cc1[nH]c2ccc(O)cc2c1CCN`, for which the activity change, negative = inhibition was -0.216% (inactive). Moreover, the max response under setting [1] is -4.56%. In addition, under setting [2], the max response is -4.28%.
Regarding `O=c1ccc2[nH]cc(C3=CCNCC3)c2[nH]1`, the activity change, negative = inhibition was 9.75% (inactive). Also, under setting [1], the max response turned out to be 9.34%. Besides, under setting [2], the max response was 20.6%.
